Assay results: PubChem BioAssay (EPA / NIEHS)
Values joined by “and” are separate entries in the source; they are usually repeats but may differ in a detail not shown here. Equal entries are not always repeated. More than one record can exist for a structure, and the calls need not agree. Active and inactive are the calls of the source. Rule for the calls: active = hit-call score of the fitted dose curve at least 0.9, where 1 is the maximum; inactive = score below 0.9.

Experiments:
[1] = read-out: Interleukin-6 (IL6), IL6 (gene 3569); experiment: BSK_CASM3C_IL6: BioMAP Diversity Plus: CASM3C Assay for Interleukin-6 (IL6) Biomarker Activity for (AID 2283040); conditions: primary human coronary artery smooth muscle cells; actives raise or lower the signal
[2] = read-out: Tissue plasminogen activator (tPA), PLAT (gene 5327); experiment: BSK_BE3C_tPA: BioMAP Diversity Plus: BE3C Assay for Tissue plasminogen activator (tPA) Biomarker Activity (AID 2283041); conditions: primary human bronchial epithelial cells; actives raise or lower the signal
In short: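 Bidirectional curve fitting relative to DMSO defined activity, with tPA detected by ELISA in chemically treated human bronchial epithelial primary cells at 24 hours.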

[3] = read-out: Interleukin-8 (IL8), CXCL8 (gene 3576); experiment: BSK_CASM3C_IL8: BioMAP Diversity Plus: CASM3C Assay for Interleukin-8 (IL8) Biomarker Activity (AID 2283042); conditions: primary human coronary artery smooth muscle cells; actives raise or lower the signal;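 note: IL-8 protein level quantified by ELISA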
[4] = read-out: Human Leukocyte Antigen - DR isotype (HLADR), HLA-DRA (gene 3122); experiment: BSK_CASM3C_HLADR: BioMAP Diversity Plus: CASM3C Assay for Human Leukocyte Antigen - DR isotype (HLADR) Biomarker Activity (AID 2283043); conditions: primary human coronary artery smooth muscle cells; actives raise or lower the signal;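 note: cell-surface HLA-DR protein level quantified by ELISA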
[5] = read-out: Macrophage colony-stimulating factor (MCSF), CSF1 (gene 1435); experiment: BSK_CASM3C_MCSF: BioMAP Diversity Plus: CASM3C Assay for Macrophage colony-stimulating factor (MCSF) Biomarker Activity (AID 2283044); conditions: primary human coronary artery smooth muscle cells; actives raise or lower the signal;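 note: M-CSF protein amount quantified by ELISA after 24 h exposure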
[6] = read-out: Low-density lipoprotein receptor (LDLR), LDLR (gene 3949); experiment: BSK_CASM3C_LDLR: BioMAP Diversity Plus: CASM3C Assay for Low-density lipoprotein receptor (LDLR) Biomarker Activity (AID 2283045); conditions: primary human coronary artery smooth muscle cells; actives raise or lower the signal;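 note: LDLR protein level on the cell surface quantified by ELISA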
[7] = read-out: Monocyte Chemoattractant Protein-1 (MCP1), CCL2 (gene 6347); experiment: BSK_CASM3C_MCP1: BioMAP Diversity Plus: CASM3C Assay for Monocyte Chemoattractant Protein-1 (MCP1) Biomarker Activity (AID 2283046); conditions: primary human coronary artery smooth muscle cells; actives raise or lower the signal;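 note: MCP-1 level quantified by ELISA 24 h after dosing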
[8] = BSK_CASM3C_Proliferation: Cell Proliferation Assessment in the BioMAP Diversity Plus: CASM3C Assay (AID 2283047); conditions: primary human coronary artery smooth muscle cells;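 note: sulforhodamine B total protein stain as relative cell number at 560 nm; sub-confluent cells exposed 48 h before staining; fitted both ways against DMSO so gain or loss of cell number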
[9] = read-out: Monokine induced gamma interferon (MIG), CXCL9 (gene 4283); experiment: BSK_CASM3C_MIG: BioMAP Diversity Plus: CASM3C Assay for Monokine induced gamma interferon (MIG) Biomarker Activity (AID 2283048); conditions: primary human coronary artery smooth muscle cells; actives raise or lower the signal;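 note: MIG protein level measured by ELISA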
[10] = read-out: serum amyloid A (SAA), SAA1 (gene 6288); experiment: BSK_CASM3C_SAA: BioMAP Diversity Plus: CASM3C Assay for serum amyloid A (SAA) Biomarker Activity (AID 2283049); conditions: primary human coronary artery smooth muscle cells; actives raise or lower the signal;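 note: SAA protein level quantified by ELISA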
[11] = BSK_CASM3C_SRB: Viability Assessment in the BioMAP Diversity Plus: CASM3C Assay (AID 2283050); conditions: primary human coronary artery smooth muscle cells;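 note: total protein by SRB staining as cytotoxicity measure in parallel cultures; cells exposed to compound for 24 h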
[12] = read-out: Thrombomodulin, THBD (gene 7056); experiment: BSK_CASM3C_Thrombomodulin: BioMAP Diversity Plus: CASM3C Assay for Thrombomodulin Biomarker Activity (AID 2283051); conditions: primary human coronary artery smooth muscle cells; actives raise or lower the signal;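 note: thrombomodulin protein level measured by ELISA 24 h after dosing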
[13] = read-out: Tissue Factor, F3 (gene 2152); experiment: BSK_CASM3C_TissueFactor: BioMAP Diversity Plus: CASM3C Assay for Tissue Factor Biomarker Activity (AID 2283052); conditions: primary human coronary artery smooth muscle cells; actives raise or lower the signal;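 note: cell surface tissue factor protein level read by ELISA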
[14] = read-out: Interferon-gamma inducible Protein 10 (IP10), CXCL10 (gene 3627); experiment: BSK_hDFCGF_IP10: BioMAP Diversity Plus: hDFCGF Assay for Interferon-gamma inducible Protein 10 (IP10) Biomarker Activity (AID 2283053); conditions: primary human foreskin fibroblasts; actives raise or lower the signal
In short: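 IP-10 levels, quantified by ELISA, are taken from human foreskin fibroblast cultures 24 h after chemical treatment, with DMSO serving as negative control and baseline for bidirectional analysis.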

[15] = read-out: Urokinase-type plasminogen activator receptor (uPAR), PLAUR (gene 5329); experiment: BSK_CASM3C_uPAR: BioMAP Diversity Plus: CASM3C Assay for Urokinase-type plasminogen activator receptor (uPAR) Biomarker Activity (AID 2283054); conditions: primary human coronary artery smooth muscle cells; actives raise or lower the signal;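 note: cell-surface uPAR protein level quantified by ELISA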
[16] = read-out: Vascular cell adhesion molecule 1 (VCAM1), VCAM1 (gene 7412); experiment: BSK_CASM3C_VCAM1: BioMAP Diversity Plus: CASM3C Assay for Vascular cell adhesion molecule 1 (VCAM1) Biomarker Activity (AID 2283055); conditions: primary human coronary artery smooth muscle cells; actives raise or lower the signal;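 note: VCAM-1 protein level quantified by ELISA on the cells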
[17] = read-out: Collagen III, COL3A1 (gene 1281); experiment: BSK_hDFCGF_CollagenIII: BioMAP Diversity Plus: hDFCGF Assay for Collagen III Biomarker Activity (AID 2283056); conditions: primary human foreskin fibroblasts; actives raise or lower the signal
In short: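 hDFCGF primary human dermal fibroblasts; 24 h chemical exposure; collagen III by ELISA; bidirectional curve fit vs DMSO baseline (gain or loss of signal).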

[18] = read-out: Epidermal growth factor receptor (EGFR), EGFR (gene 1956); experiment: BSK_hDFCGF_EGFR: BioMAP Diversity Plus: hDFCGF Assay for Epidermal growth factor receptor (EGFR) Biomarker Activity (AID 2283057); conditions: primary human foreskin fibroblasts; actives raise or lower the signal
In short: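 Measured by ELISA: EGFR levels on primary human foreskin fibroblasts 24 h after chemical treatment, analysed relative to DMSO with bidirectional fitting.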

[19] = read-out: Interleukin-8 (IL8), CXCL8 (gene 3576); experiment: BSK_hDFCGF_IL8: BioMAP Diversity Plus: hDFCGF Assay for Interleukin-8 (IL8) Biomarker Activity (AID 2283058); conditions: primary human foreskin fibroblasts; actives raise or lower the signal
In short: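 ELISA read-out of IL-8 from primary human foreskin fibroblast cultures taken 24 h after dosing; values are bidirectional fits relative to DMSO vehicle.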

[20] = BSK_hDFCGF_Proliferation: Cell Proliferation Assessment in the BioMAP Diversity Plus: hDFCGF Assay (AID 2283059); conditions: primary human foreskin fibroblasts;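 note: curves fitted for both rise and fall of signal versus DMSO baseline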
In short: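 Sub-confluent human foreskin fibroblast cultures receive test chemical […]. Relative cell number is quantified by sulforhodamine B staining (0.1%, after 10% TCA fixation) at 560 nm, with bidirectional fitting referenced to DMSO.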

Measured: AC50

O=C(O)C(F)(F)C(F)(F)C(F)(F)C(F)(F)C(F)(F)C(F)(F)C(F)(F)C(F)(F)C(F)(F)C(F)(F)C(F)(F)C(F)(F)F
inactive: [1] | [2] | [3] | [4] | [5] | [6] | [7] | [8] | [9] | [11] | [12] | [13] | [15] | [18] | [19] | [20]
active: [4] 16.1 µM | [10] 2.34 µM and 3.54 µM | [12] 13.3 µM | [14] 1.86 µM and 1.07 µM | [16] 7.09 µM and 4.44 µM | [17] 2.45 µM and 896 nM | [20] 2.47 µM

CCCCOCCOCCOC(=O)CCCCC(=O)OCCOCCOCCCC
inactive: [1] | [2] | [3] | [4] | [5] | [6] | [7] | [8] | [9] | [10] | [11] | [12] | [13] | [14] | [15] | [16] | [17] | [18] | [19] | [20]

O=C(O)C(F)(F)C(F)(F)C(F)(F)C(F)(F)C(F)(F)C(F)(F)C(F)(F)C(F)(F)C(F)(F)C(F)F
inactive: [1] | [2] | [3] | [4] | [5] | [6] | [7] | [8] | [9] | [10] | [11] | [12] | [13] | [15] | [16] | [18] | [19]
active: [14] 18.3 µM and 12.8 µM | [17] 3.34 µM and 8.08 µM | [20] 15.8 µM and 18.9 µM

FC(F)(I)C(F)(F)C(F)(F)C(F)(F)I
inactive: [2] | [3] | [4] | [6] | [12] | [13] | [18]
active: [1] 45.6 µM and 44.9 µM and 30 µM | [2] 46.5 µM and 43.2 µM | [3] 47.5 µM and 48.2 µM | [4] 50.5 µM | [5] 47.5 µM and 50.2 µM and 46.8 µM | [6] 23.6 µM and 43.5 µM | [7] 44.4 µM and 46 µM and 46.1 µM | [8] 43.4 µM and 49.7 µM and 43.9 µM | [9] 44.3 µM and 48.1 µM and 46.8 µM | [10] 47.5 µM and 45 µM and 47.6 µM | [11] 43.5 µM and 47.2 µM and 48.7 µM | [13] 30 µM and 40.4 µM | [14] 47.9 µM and 55.1 µM and 58.4 µM | [15] 47.2 µM and 43.9 µM and 54.4 µM | [16] 45.7 µM and 45.6 µM and 47.9 µM | [17] 30 µM and 44.1 µM and 39.5 µM | [19] 53.7 µM and 54.7 µM and 56.5 µM | [20] 48.7 µM and 45.5 µM and 43.3 µM

O=C(O)C(F)(F)C(F)(F)C(F)(F)C(F)(F)C(F)(F)C(F)(F)C(F)(F)C(F)(F)Cl
active: [2] 30 µM and 20.4 µM | [14] 39.2 µM and 41.9 µM | [17] 8.33 µM | [18] 7.33 µM and 55.2 µM | [20] 43.1 µM and 45.7 µM
inactive: [1] | [3] | [4] | [5] | [6] | [7] | [8] | [9] | [10] | [11] | [12] | [13] | [15] | [16] | [17] | [19]

O=P(O)(O)OCCC(F)(F)C(F)(F)C(F)(F)C(F)(F)C(F)(F)C(F)(F)F
active: [2] 3.64 µM | [7] 258 nM | [10] 457 nM | [14] 7.21 µM
inactive: [1] | [2] | [3] | [4] | [5] | [6] | [7] | [8] | [9] | [10] | [11] | [12] | [13] | [14] | [15] | [16] | [17] | [18] | [19] | [20]

O=S(=O)(OCC(F)F)C(F)(F)F
inactive: [1] | [2] | [3] | [4] | [5] | [6] | [7] | [8] | [9] | [10] | [11] | [12] | [13] | [14] | [15] | [16] | [17] | [18] | [19] | [20]

O=C(O)C(F)(F)C(F)(F)C(F)(F)F
inactive: [1] | [2] | [3] | [4] | [5] | [6] | [7] | [8] | [9] | [10] | [11] | [12] | [13] | [14] | [15] | [16] | [17] | [18] | [19] | [20]

FC(F)(F)C(F)(F)CNCC(F)(F)C(F)(F)F
active: [18] 7.57 µM
inactive: [1] | [2] | [3] | [4] | [5] | [6] | [7] | [8] | [9] | [10] | [11] | [12] | [13] | [14] | [15] | [16] | [17] | [18] | [19] | [20]
